Hits are enriched below; roughly 10% of the tested compounds scored in any of these assays.
bCat KO growth: beta-catenin-lacking colon tumor cell growth suppression; HCT116 beta-catenin knockout viability, CellTiter-Glo, 60 h; active compounds read low; viability, % at 10 µM; actives 1.5% (n = 140,000); AID 818;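 active = viability at or under a set limit, the compound median less 4 SD, cut at about 6% in these data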;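 also: 0% = Hyamine 1622 control at 20 µM and 100% = untreated cell control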
HCT116 PTEN-null: suppresses growth of cells with PTEN deletion; HCT116 PTEN-null viability, CellTiter-Glo, 60 h; active compounds read low; viability, % at 10 µM; actives 1.2% (n = 140,000);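 active = viability at or below a set limit, 4 SD under the median of all tested compounds, cut at about 3.7% in these data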;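 also: PTEN knockout HCT116 line with beta catenin targeted HCT116 as companion control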
Insulin prom inh: TRM-6 insulin promoter activity inhibition | TRM-6 cells (human fetal islet line), insulin promoter-eGFP reporter, imaging; reporter expression induced with tamoxifen | inhibition, % at 2 µM | actives 0.9% (n = 130,000) | AID 1273;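 active = inhibition above the mean plus 3 SD, with well images judged a real hit on visual review, cut at about 60% in these data, passing the limit was not always enough; inconclusive = inhibition over the cutoff but images rejected on review; inactive = inhibition not above the cutoff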
p97 ATPase inh: blocks human p97 ATPase activity. AID 1481. recombinant p97 ATPase, Kinase-Glo ATP luminescence, 3 h. actives 0.42% (n = 220,000). P55072. inhibition, % at 8 µM; in the data active = inhibition above about 15%;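 also: 0% = DMSO vehicle and 100% = wells lacking enzyme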
ROMK mod: human ROMK K+ channel modulation, primary screen; actives 2% (n = 130,000); Tet-inducible ROMK, thallium flux fluorescence; actives lie on both sides; P48048; B-score at 10 µM;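 active = signal ratio slope over the read window, or its plate-corrected B-score, at least 3 SD from the plate mean, either direction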;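 also: B-score of the F/F0 ratio slope over 7 to 12 s after thallium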
Target sequence (P48048 whole entry, looked up): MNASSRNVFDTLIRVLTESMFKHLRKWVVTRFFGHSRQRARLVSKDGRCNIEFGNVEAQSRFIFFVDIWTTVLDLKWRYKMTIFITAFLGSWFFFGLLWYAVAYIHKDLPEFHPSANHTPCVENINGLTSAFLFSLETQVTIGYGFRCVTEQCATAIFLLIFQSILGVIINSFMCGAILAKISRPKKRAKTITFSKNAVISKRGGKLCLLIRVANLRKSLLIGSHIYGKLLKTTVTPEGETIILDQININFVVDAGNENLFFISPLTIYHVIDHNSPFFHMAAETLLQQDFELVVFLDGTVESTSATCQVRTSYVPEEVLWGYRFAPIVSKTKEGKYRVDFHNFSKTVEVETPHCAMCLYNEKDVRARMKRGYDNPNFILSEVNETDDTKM
Lmaj promast: reduces viability of Leishmania major promastigotes. inhibition, % at 10 µM. AID 1063. resazurin fluorescence viability. actives 9% (n = 200,000); in the data active = inhibition above about 50%;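 also: promastigotes grown with compound for 44 hours at 28 °C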
* hit, by the source's call; ? = inconclusive; nt = no result given.

SMILES	bCat KO growth	HCT116 PTEN-null	Insulin prom inh	p97 ATPase inh	ROMK mod	Lmaj promast
OC(COCC1COc2ccccc2O1)CN1CCCCC1 (stereo unspecified)	91.9	89.5	nt	-4.2	nt	2.1
CCN(c1ccc(NS(=O)(=O)c2cc(Cl)ccc2Cl)cc1)C(C)C	84.4	80.0	69.2*	3.4	-0.0392	25.4
Cc1cc(=O)oc2cc(OCC(=O)NCc3ccccn3)ccc12	96.4	88.6	-36.1	3.9	nt	2.5
O=C(CSCC(=O)NCc1ccco1)NCc1ccco1	98.7	93.4	nt	6.8	0.082	-10.4
Oc1c(C(Nc2cccc(C(F)(F)F)c2)c2ccncc2)ccc2cccnc12 (stereo unspecified)	nt	nt	nt	1.1	0.409	100.1*
CCCOCc1ccc(O)c2ncccc12	nt	nt	nt	0.9	nt	nt
COc1ccc(OC)c(-c2csc(N3CCC(c4ccccc4)CC3)n2)c1	nt	nt	nt	7.2	-0.0822	-4.9
Cc1cc(C)n(Cc2ccc(NC(=O)c3nn(C)cc3[N+](=O)[O-])cc2)n1	5.3*	1.8*	64.3	-0.4	1.24	-5.9
CN(C)c1nc(NC(C)(C)C)nc(SCC(=O)Nc2ccccc2)n1	nt	nt	80.5*	5.9	0.569	21.9
N#Cc1cc([N+](=O)[O-])cnc1N(CCO)CCO	89.0	94.2	-50.0	5.2	0.683	1.5
C=CCn1c(CNC(=O)c2ccccc2F)nnc1SCc1nc2ccccc2c(=O)[nH]1	nt	nt	46.7	3.6	-0.0415	-5.4
C[n+]1c2n(c3ccccc31)N=C(c1ccc(Br)cc1)CS2	10.1	21.3	nt	4.9	nt	96.9*
Cc1nc2c(ccc3nc(NC(=O)c4ccc5c(c4)OCCO5)sc32)s1	41.4	37.5	0.0	2.7	nt	62.6*
CCCC(C)C(=O)Nc1nc(C)c(-c2csc(Nc3cc(OC)ccc3OC)n2)s1 (stereo unspecified)	63.3	48.1	6.7	2.9	nt	84.3*
CCOC(=O)N1CCC(N2CCCC(CO)(Cc3cccc(OC)c3)C2)CC1 (stereo unspecified)	nt	nt	-30.4	1.4	0.136	87.1*
CNc1nc(-c2cccs2)cc(C(F)(F)F)c1C#N	nt	nt	nt	6.6	nt	nt
O=C(N/N=C/c1ccc[nH]1)c1sc2ccccc2c1Cl	18.2	17.2	nt	-4.9	-0.0177	98.8*
O=C(/C=C/c1ccccc1)NC1CC2CCC1C2 (stereo unspecified)	93.6	96.5	-15.8	2.3	1.37	52.6*
O=C(O)CCCCCNC(=O)CCn1cnc2ccccc2c1=O	101.8	97.5	-123.1	-4.2	0.272	1.5
Cc1ccc(C2=N/C(=C/N3CCOCC3)C(=O)O2)cc1	86.4	89.1	-27.3	-0.1	nt	15.9
COc1ccc(-n2c(COc3cccc4ccccc34)nnc2SCC(=O)NCc2ccco2)cc1	83.2	97.4	-12.3	-5.2	-1.05	98.4*
CCn1nnc(NC(=S)NC(=O)c2ccc(-c3cccc(Cl)c3)o2)n1	nt	nt	nt	2.2	nt	nt
Cc1ccccc1C(=O)c1ccc2c(c1)n(C)c(=O)n2C	93.5	87.8	nt	0.6	-0.566	-2.3
CCCCC(O)CN1CCC(c2ccccc2)CC1 (stereo unspecified)	88.5	102.9	28.6	3.2	0.91	93.1*
CC(CN1C(C)CCCC1C)OC(=O)c1ccc(Cl)cc1Cl (stereo unspecified)	nt	nt	nt	-8.7	-0.978	10.0
SMILES	bCat KO growth	HCT116 PTEN-null	Insulin prom inh	p97 ATPase inh	ROMK mod	Lmaj promast
O=C(CSc1ncnc2c1cnn2-c1ccc(F)cc1)NCc1ccc2c(c1)OCO2	89.6	94.2	-22.2	4.0	nt	62.9*
CC(C)[C@H](NC(=O)c1ccccc1Cl)C(=O)NC1CCCCCC1	nt	nt	nt	2.8	-0.326	21.8
COc1ccc(N=C2SC(C(=O)N3CCN(c4ccccc4)CC3)CC(=O)N2C)cc1 (stereo unspecified)	nt	nt	nt	1.1	nt	15.3
CCn1nc(C)c(CN2CCCC(CO)(Cc3ccccc3)C2)c1C (stereo unspecified)	nt	nt	nt	-2.7	-0.48	60.8*
Cc1ccc(N=Nc2c(O)n(CN3CCOCC3)c3ccccc23)cc1	86.8	95.2	-3.1	-3.0	nt	-15.8
O=[N+]([O-])c1nn(-c2ccc3c(c2)OCCO3)n(O)c1=Nc1ccccc1	87.7	87.6	-6.9	2.0	-0.297	97.1*
O=C(NC(=S)NCCc1ccccc1)C1CCCCC1	90.0	91.8	-25.0	-3.3	-0.0875	87.7*
COc1ccc2nc(C)cc(N3CC(C)OC(C)C3)c2c1 (stereo unspecified)	61.3	64.5	90.9*	3.1	nt	13.3
COC(=O)c1ccc(C(=O)N2CCCC(CNC(=O)c3ccccc3Cl)C2)cc1 (stereo unspecified)	nt	nt	nt	3.5	0.947	-3.5
COc1cc2c(cc1OC)C(C(=O)NCc1cccnc1)C(c1cccnc1)N(C)C2=O (stereo unspecified)	102.3	106.0	nt	-3.7	0.0401	-3.0
Cc1ccc(Nc2nc(N/N=C/c3c[nH]c4ccccc34)nc(N3CCOCC3)n2)cc1	5.1*	2.8*	-3.0	5.0	nt	54.0*
COc1cccc(CC2(CO)CCCN(S(=O)(=O)N(C)C)C2)c1 (stereo unspecified)	nt	nt	nt	4.6	-0.962	-5.5
O=[N+]([O-])c1ccc(/C=N/Nc2nc(N3CCCCCC3)nc(N3CCCCCC3)n2)o1	49.3	31.9	-6.2	-0.5	nt	100.1*
O=C(Nc1c(F)cccc1F)c1cnc(N2CCN(c3ccccn3)CC2)c2ccccc12	28.8	32.1	25.0	0.4	1	78.6*
CN(C)/C=N/c1cc(=O)n(C)c(=O)n1Cc1ccccc1	87.1	88.9	22.7	2.5	0.982	-6.0
CCn1c(O)c(C2=c3ccccc3=NC2=O)c2cc(Br)ccc21	nt	nt	nt	-6.7	0.973	100.4*
CCNC(=S)NNC(=O)c1cc(Br)cs1	97.3	106.6	-100.0	3.7	1.65	4.3
CCOc1ccc(-c2cc(CCCC(=O)NCCc3ccccc3)no2)cc1	76.7	87.4	75.0*	-4.2	-0.981	-1.1
Cc1ccc(CNC(=O)COC(=O)c2ccc(S(=O)(=O)N(C)C)cc2)cc1	nt	nt	nt	-4.8	0.697	2.4
CCSc1nnc(NC(=O)c2ccc(Br)s2)s1	99.4	83.5	5.3	2.1	nt	6.2
Cc1cc(N/N=C/c2cccc(F)c2)nc(NCc2ccccc2)n1	nt	nt	nt	3.5	nt	nt
COc1ccc(N=Nc2cc(C)c(O)c(CN3CCCCC3)c2)cc1	nt	nt	nt	-3.8	nt	nt
COC(=O)c1ccccc1NC(=O)N1c2ccccc2Sc2ccccc21	77.1	72.0	-37.8	-1.4	-0.794	89.9*
Cc1ccc(-c2nc(SCC(=O)NCCN3C(=O)CSC3=O)[nH]c2-c2ccc(C)cc2)cc1	85.5	75.9	-16.3	-2.1	nt	80.5*
CCOc1ccc(Br)cc1/C(C)=N\NC1=NCCN1	14.4	15.2	-11.1	1.0	0.273	94.6*
CC(=O)NC1=C(N(C)C2CCS(=O)(=O)C2)C(=O)c2ccccc2C1=O (stereo unspecified)	3.5*	3.4*	-3.1	-0.9	nt	18.8
CC1=CC(C)(C)Nc2ccc(OC(=O)CN3C(=O)c4cccc5cccc(c45)C3=O)cc21	14.8	18.0	nt	4.7	nt	95.0*

Bioassay records: PubChem, several laboratories
